GPT2 inhibitor: GPT2 alanine aminotransferase inhibition; Potency, µM (top dose mostly 57.7 µM), without a hit: top-dose activity change, negative = inhibition, most hits filed as inhibitors; AID 1671188; Recombinant GPT2, coupled pyruvate oxidase/HRP Amplex Red fluorescence; 0.25% of 100,000 active; also: nearly all actives have a fitted effect of over 60% in size
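Fluorescence of coupled pyruvate oxidase/HRP/Amplex Red system (50uM Amplex, 30 min, dark) reports pyruvate formed by GPT2. Enzyme reaction: 10ng/uL GPT2, 2mM L-alanine, 250uM a-KG, 30 min room temperature, pH 7.5; 50uM AOA control.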
NIH3T3 tox: NIH 3T3 cell cytotoxicity; NIH 3T3 viability, CellTiter-Glo ATP luminescence, 48-72 h; Potency, µM (titrated, usually from 96.7 µM), inactives show at the highest dose activity change, negative = cytotoxicity, usual class: inhibitors; 4.3% of 94,000 active; also: nearly all actives have a fitted effect of over 55% in size
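Cells were seeded at 400 per well, treated with pin-transferred compound, and kept 48 or 72 hr at 37 °C before CellTiter-Glo addition and luminescence imaging of cellular ATP.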
NPR1 antag: blocks ANP-stimulated signaling of human Npr1 receptor; HEK293 hNpr1 GloSensor cGMP, ANP-stimulated luminescence; Potency, µM (top dose mostly 46.3 µM), inactives show at the highest dose activity change, negative = inhibition, usual class: inhibitors; 1.6% of 76,000 active; calls by dose curve; also: nearly all actives have a fitted effect of over 60% in size
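HEK293 cells stably expressing human Npr1 and cGMP GloSensor pGS-40F, loaded 2 h with 2% GloSensor reagent, given compound 30 min at room temperature. Luminescence read before and 20 min after 0.1 nM hNppA.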
HEK cytotox: HEK 293 cell cytotoxicity | AID 1345083 | HEK 293 viability, ATP luminescence (CellTiter-Glo), 48-72 h | 6.6% of 94,000 active | Potency, µM (top dose mostly 115 µM), without a hit: top-dose activity change, negative = cytotoxicity, actives largely listed as inhibitors; also: nearly all actives have a fitted effect of over 60% in size
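HEK 293 seeded at 250 cells/well receive compound via pintool. After 48 or 72 hr at 37 degree Celsius, 5% CO2 and 95% humidity, CellTiter-Glo is dispensed and luminescence read following 10 min at room temperature.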
Luciferase inh: Photinus pyralis luciferase inhibition | purified P. pyralis luciferase, luminescence, biochemical | Potency, µM (top dose mostly 115 µM), most hits filed as inhibitors | 2.5% of 76,000 active | AID 1347043; also: nearly all actives have a fitted effect of over 65% in size
Target sequence (P08659 whole entry, looked up): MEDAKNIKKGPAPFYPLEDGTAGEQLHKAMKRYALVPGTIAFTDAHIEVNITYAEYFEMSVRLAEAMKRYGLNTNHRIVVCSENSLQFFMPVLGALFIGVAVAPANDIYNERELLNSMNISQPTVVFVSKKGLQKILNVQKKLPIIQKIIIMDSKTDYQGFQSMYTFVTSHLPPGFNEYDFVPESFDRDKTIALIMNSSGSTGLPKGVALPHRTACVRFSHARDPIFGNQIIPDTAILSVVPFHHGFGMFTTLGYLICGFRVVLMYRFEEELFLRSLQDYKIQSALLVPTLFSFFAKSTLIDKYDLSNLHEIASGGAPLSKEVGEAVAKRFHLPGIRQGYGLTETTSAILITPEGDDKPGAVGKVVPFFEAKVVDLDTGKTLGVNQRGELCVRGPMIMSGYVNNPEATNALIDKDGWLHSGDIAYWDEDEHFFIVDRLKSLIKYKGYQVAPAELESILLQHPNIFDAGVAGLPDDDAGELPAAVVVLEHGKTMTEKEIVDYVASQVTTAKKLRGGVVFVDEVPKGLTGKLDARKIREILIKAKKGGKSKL
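Luminescence read by CCD imager after adding enzyme (10nM final) to wells holding compound, titrated in qHTS. Substrates 10uM each D-luciferin and ATP; buffer 50mM Tris acetate pH 7.5, 10mM Mg acetate, Tween-20, BSA.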
An asterisk follows results filed as active; i = inactive; ? = inconclusive; / = no result given; [ ] = dose if it differs, or a comment. Shown are actives, neighbours in structure and some others; about 10% of the full set was active somewhere. Unless noted, calls follow the shape of the dose curve; as a rule, active = well fitted curve in the direction sought with a large enough effect; inconclusive = small, poorly fitted or top-dose-only effect, or another doubt; inactive = no such curve, though single readings can be large; an effect the other way counts as inactive or inconclusive. % is scaled to controls: 0 for no effect and ±100 for the full control effect; potency is read from the fitted curve at half-maximal effect.

SMILES | GPT2 inhibitor | NIH3T3 tox | NPR1 antag | HEK cytotox | Luciferase inh
COc1ccc(-c2cc(N3CCCC(NC(=O)c4ccc(C)nc4)C3)n[nH]2)cc1 (centres undefined) | ? | ? | -24% | -63% | 35µM*
COc1ccc(CN2CC(c3nc(Cc4cccnc4)no3)C2)c(OC)c1 | -9% | 16µM* | ? | ? | i
O=C(NCc1cccc(C(F)(F)F)c1)C1CCCN(Cc2cccc(-c3ccsc3)c2)C1 (centres undefined) | / | 13µM* | / | 32µM* | /
CN(C)C[C@@H]1CN(S(C)(=O)=O)C[C@H]1NC(=O)c1c(F)cccc1Cl | i | 1% | 1% | i | 40µM*
O=C(c1ccc(C(F)(F)F)cc1)N1CCN(C(=O)c2nc3cccnc3n(C3CC3)c2=O)CC1 | i | ? | / | -10% | /
CCc1ccc(NC(=O)Cn2c(-c3ccc(Cl)cc3)nc(C)c(CCO)c2=O)cc1 | i | 45µM* | -4% | 40µM* | i
COCc1nc2nc(-c3ccccc3)c(Nc3ccc(F)cc3)cc2n1C | i | ? | -7%[70.6 µM] | ? | i
Cc1ccc(C(=O)N2CCc3nc(C(C)C)nc(-c4ccc(Cl)cc4)c3CC2)cc1 | i | ? | / | 79µM* | /
Cn1ncc2c(C(=O)Nc3ccc(Cl)cc3)cc(-c3ccc(C(F)(F)F)cc3)nc21 | / | -9% | / | i | /
COc1ccc(CN2Cc3[nH]nc(-c4cnc(OC)nc4)c3CC2=O)cc1 | -14%[88.5 µM] | 8.9µM* | -12%[70.6 µM] | -35%[172 µM] | i
C/C=C/C=C/c1cc2c(C=O)c(O)c(CC=C(C)C)cc2o1 | i | / | / | / | /
Cc1ccccc1C(=O)N1CCN(C(=O)c2nc3cccnc3n(CC(C)C)c2=O)CC1 | i | -8% | / | i | /
O=C1Cc2c(-c3cccc(C(F)(F)F)c3)n[nH]c2CN1CCc1ccncc1 | 0%[88.5 µM] | ? | 3%[70.6 µM] | 89µM* | i
Cc1ccc(NC(=O)N2CCc3c(c4ccccc4n3C)C2)cc1C | i | ? | -20% | 45µM* | ?
CC(=O)O[C@H]1[C@@H](CN(C)S(=O)(=O)c2cccs2)[C@H]2O[C@@H]1c1ccccc12 | -16%[27.3 µM] | -16%[46.1 µM] | / | ? | /
COc1ccc2nc(C[C@@H]3C[C@@H](C(C)C)[C@H](CNC4CCCCC4)C=C3C)[nH]c2c1 | i | 22µM* | -12%[70.6 µM] | 28µM* | i
O=C(Cc1ccc(F)cc1)N1CCN(c2nccc(Nc3ccccc3F)n2)CC1 | -1% | 18µM* | / | 18µM* | /
Clc1cc(NCc2cccs2)n2nccc2n1 | i | ? | ? | 40µM* | i
c1ccc(CN2CCC[C@H]2c2nc(-c3ccnc(N4CCOCC4)c3)no2)nc1 | i | 35µM* | -6%[70.6 µM] | ? | i
COc1cccc(Nc2ncc(-c3ccccc3OC)c3c2OCC3)c1 | -21%[88.5 µM] | ? | -15%[70.6 µM] | ? | i
O=C(c1ccc2nnc(C3CCCC3)n2c1)N1CCOCC1 | i | -9%[138 µM] | / | i | /
COC(=O)CNC(=O)c1nc2sccn2c1-c1cccc(C(F)(F)F)c1 | -1%[88.5 µM] | ? | / | -7%[172 µM] | /
COc1ccc(-c2cccc(C(=O)NCCc3ccccc3)c2)nn1 | / | ? | / | -20% | /
Cc1ccsc1C(=O)N1CCC2(CC1)CC(N(Cc1ccccc1)C1CC1)CCO2 (centres undefined) | i | ? | -26% | 40µM* | i
O=C(NCCn1cccc1-c1nc(-c2ccc3c(c2)OCO3)no1)C1(c2ccccc2)CC1 | i | ? | -14% | 45µM* | 20µM*
SMILES | GPT2 inhibitor | NIH3T3 tox | NPR1 antag | HEK cytotox | Luciferase inh
COc1ccccc1-c1cnc(Nc2ccc(CN3CCN(C)CC3)cc2)c2c1CCO2 | 3%[88.5 µM] | 25µM* | -11%[70.6 µM] | 35µM* | ?
O=C(NC1CCCC1)N1CCCC(C(=O)N2CCC(c3nc4ccncc4[nH]3)CC2)C1 (centres undefined) | i | -3% | / | i | /
O=[S+]([O-])(Nc1nncs1)c1ccc2c(c1)OCCN(Cc1cncc(F)c1)C2 | 2%[88.5 µM] | 28µM* | -3%[70.6 µM] | -22%[172 µM] | i
O=C(c1ccccc1Cl)N1CCC(n2cc(-c3nc(-c4ccccc4)no3)nn2)CC1 | i | -24% | ? | ? | i
CC(=O)Nc1ccc(CN2CCC3(C2)C(=O)N(C)c2ccccc23)cc1 (centres undefined) | 5% | -15% | 0% | -22% | i
Cc1ccccc1CC1(CO)CCCN(c2ccc(-c3nccn3C)nn2)C1 (centres undefined) | 2% | ? | ? | 32µM* | i
O=C(c1ccc2n[nH]nc2c1)N1CCC2(CC1)Nc1ccccc1NC2=O | ? | -13% | 5% | -29% | i
COc1cccc(C(=O)N2CCC(N3C[C@H](O)C[C@H]3C(=O)Nc3ccc(F)cc3)CC2)c1 | -24% | -21% | -14% | -18% | i
O=C(Nc1nccs1)[C@@H]1C[C@@H](c2cccc(C(F)(F)F)c2)N(CC2CCOCC2)C1 | -5%[88.5 µM] | 79µM* | -20%[70.6 µM] | ? | i
O=C(Nc1ccc(Oc2cccnc2)cc1)C1CCN(CCCc2ccccc2)CC1 | 0% | ? | -12% | 25µM* | i
OCc1ccc(-c2ccc3nnc(-c4ccccn4)n3n2)cc1 | -6%[88.5 µM] | 89µM* | 0%[70.6 µM] | i | i
O[C@@H]1C[C@@H](c2nc(-c3ccc4c(c3)OCO4)no2)N(CC2CCCCC2)C1 | i | 89µM* | -5%[70.6 µM] | 89µM* | ?
COc1ccccc1C(=O)Nc1cc(-c2cccnc2)nn1-c1ccccc1 | -3% | ? | / | ? | /
CCCCn1c(=O)c(C(=O)N2CCN(C(=O)c3ccc(Cl)cc3)CC2)nc2cccnc21 | 4% | -33% | / | 3% | /
Cc1ccc(Nc2ccnc(N3CCCN(C(=O)N(C)C)C3)n2)cc1 | -7%[88.5 µM] | ? | / | ? | /
Cc1cc2nc(CO[C@H]3CN(Cc4ccc(C(=O)O)cc4)C[C@H]3F)[nH]c2cc1C | 2%[88.5 µM] | -1%[174 µM] | -3%[70.6 µM] | -8%[172 µM] | 22µM*
CNC(=O)CCn1ncc2cc(OC3CCc4cccc(-c5cccnc5)c43)ccc21 (centres undefined) | ? | ? | -16%[70.6 µM] | 100µM* | i
CCNC(=O)N1CCC(Cc2ccc(C(N)=O)cc2)CC1 | -22% | 3% | 17% | i | i

Assay outcomes deposited in PubChem by National Center for Advancing Translational Sciences (NCATS).
